Laboratory results taken from ChEMBL document CHEMBL4513216, “Probing the Open Global Health Chemical Diversity Library for Multistage-Active Starting Points for Next-Generation Antimalarials” (ACS Infect Dis, 2020).
Hit rate of the full screen: of about 69,000 compounds, about 8,600 (12%) showed an effect of 50% or more. The entries come from a sample that favours strong results as a whole.

System: Plasmodium berghei
Experiment: Screen against P. berghei liver stage (PbLuc), transformed with Luciferase, at 10uM
Type: functional, HepG2
Settings: tested at 10 uM

SMILES | INHIBITION [%]
Cc1nc(CN2CCC3(CC2)C(=O)N(C)CCN3C)cs1 | 31.5
Cc1cnn(CC2CCCN2c2ncnc3c2CCC3)c1 (stereo unspecified) | -2.94
Cc1ccc([C@@H]2CN(S(=O)(=O)Cc3ccccc3)C[C@H]2N(C)C)cc1 | 55.2
Cc1cc(C)c(CNC(=O)NCc2ccc3c(c2)CCC3)c(=O)[nH]1 | 30.2
CCc1cc(=O)[nH]c(-c2ccc(NC(CO)CC(C)C)nc2)n1 (stereo unspecified) | -27.4
O=c1cc(Cn2ccnc2)nc2n1CCCN(Cc1ccco1)C2 | 8.85
C/C=C(\C)CN1C[C@H](NC(=O)CCOC)[C@@H](c2ccc(C)o2)C1 | 63.5
CN(CC1(CO)CCCC1)[C@@H]1c2ccccc2C2(CCNCC2)[C@H]1O | 2.18
O=C(NC1CC1)c1cc(Cl)ccc1-n1cnnn1 | -3.59
CC1=Nc2c(c(=O)[nH]n2C(C)C)C(c2ccc3c(c2)OCCO3)S1 (stereo unspecified) | -14.1
CCCc1cc(NCc2cc(C)on2)n2nccc2n1 | 23.8
COc1ccc(OCC(O)CN2CCN(c3nccs3)CC2)cc1 (stereo unspecified) | 8.9
Cn1c(C(=O)NC(Cc2ccsc2)c2cccnc2)cc(=O)n(C)c1=O (stereo unspecified) | -12.3
COc1c(CNC2CCc3cc(C)ccc32)c(C)nn1C (stereo unspecified) | 21.5
COCCNc1ncnc2c1CCN(C(=O)CC1CCC(=O)N1)CC2 (stereo unspecified) | 73.2
Cc1ccc(N(CC(=O)c2ccc(Br)cc2)C2=NCCCCC2)cc1 | 87.6
COc1ccc(C(C(=O)O)N(C)CCN2CCCC2)c(C)c1 (stereo unspecified) | 52.8
CN(C)CCN1CCOCC2(CCN(Cc3ccc[nH]3)CC2)C1 | -7.94
O=C(CC1COCCN1)N1CCCN(C2Cc3ccccc3C2)CC1 (stereo unspecified) | -22.1
O=C(O)c1sccc1Oc1ccc(NC(=O)C2CC2)cc1 | 22.6
NS(=O)(=O)NCc1cc(-c2ccc(C(F)(F)F)cc2)n[nH]1 | 57.5
OCCN1CCN(Cc2cc3c(cc2Br)OCCO3)CC1 | 31.5

SMILES | INHIBITION [%]
Cn1cnnc1C1CCN(C(=O)c2cc3c(s2)CCC3)CC1 | 9.14
c1cncc(C[C@H]2[C@H](N3CCOCC3)CCN2Cc2cccs2)c1 | -7.24
COc1ccccc1N1CCC(CNCc2cccc(C#N)c2)C1 (stereo unspecified) | 53.3
O=C1NCC2(CCCN(C(=O)c3ccc4c(c3)CCCO4)CC2)O1 (stereo unspecified) | 38.3
Cc1nc(C2CCCCN2C(=O)c2ccccc2)ncc1C(=O)N(C)C (stereo unspecified) | 28.4
Cc1ccc(O)c(C(=O)N2CCC3(CCCNC3)C2)c1 (stereo unspecified) | 42.1
N#Cc1cc2c(nc1SCc1cc(O)nc(O)n1)CCCCC2 | 66.4
CCn1c(SCC(N)=O)nnc1-c1csc2c1CCCC2 | 25.8
NC(=O)c1ccc2c(c1)nc1n2CCN(Cc2cccnc2)C1 | 54
CCC1C(=O)NCCN1c1cc(C)ncn1 (stereo unspecified) | 26.8
O=C(O)c1c[nH]c2cc(NS(=O)(=O)c3cc(F)ccc3Cl)ccc12 | -31.8
CN1CCN(Cc2cn3c(n2)CN(Cc2cccc(F)c2)CC3)CC1 | 27.6
Cc1noc(C)c1C(=O)NCC(c1ccsc1)N(C)C (stereo unspecified) | -38.7
Cc1ccc2c(c1)C1(CC2)CCN(CC(=O)O)CC1 | 19.5
CNCC(=O)N1CCCC1c1nc(C(C)C)no1 (stereo unspecified) | 6.33
CO[C@H]1CN(C(=O)c2ccc[nH]2)[C@@H]2COC[C@H]12 | -29
Cc1cc(C(=O)N2CCCC(C(=O)c3nccn3C)C2)c(=O)[nH]c1C (stereo unspecified) | 25.9
Cc1noc(C)c1CS(=O)(=O)Cc1nc(C2CC2)no1 | 21.6
Cc1nc(C2CCCN2C(=O)CCn2cncn2)no1 (stereo unspecified) | -85
CCc1ccc(C(=O)N2CCCC(CNS(C)(=O)=O)C2)o1 (stereo unspecified) | -26.6
O=C(NC1CC2(CCN(CCO)CC2)c2ccccc21)c1ccsc1 (stereo unspecified) | 27.5
Cc1cc(C)n(CC2CN(CC(=O)N3CCNC3=O)CCO2)n1 (stereo unspecified) | -3.7

SMILES | INHIBITION [%]
c1ccc(CCNc2ncnc3c2CCN(Cc2c[nH]cn2)CC3)cc1 | 37.3
Cc1nnc2n1CCN(C(C)c1nnc(-c3cccs3)o1)C2 (stereo unspecified) | 13.5
C=Cc1ccc(C(=O)N2CCCC(Nc3ccc(F)c(F)c3)C2)cc1 (stereo unspecified) | 37.1
COc1c(CNC(c2ccccc2F)c2nccn2C)c(C)nn1C (stereo unspecified) | 2.95
CC(C)NC(=O)C1(Cc2ccccc2-c2cccs2)CCNC1 (stereo unspecified) | 41.2
CC(=O)N1CCN(c2nc(C(F)(F)F)nc3sc(C)c(C)c23)CC1 | 34.4
Cc1noc(C(C)C)c1C(=O)NCc1ccc2c(c1)OCCO2 | -28.4
Cc1oncc1C(=O)N1CC[C@H]2[C@@H]1CCC(=O)N2c1cccnc1 | 18.3
CCC(CC)C(=O)N1CCCc2c(cnn2C)C1 | 31.9
CC(NCc1c(C(C)C)nn(C)c1N(C)C)C(=O)NC1CCCC1 (stereo unspecified) | -5.94
Cc1csc(CN2CC(CO)Oc3ccccc32)n1 (stereo unspecified) | 24.3
CCn1ccnc1CN1CCN(CCOc2ccccc2C#N)CC1 | 14.1
CCCN(CC(=O)N(C)C)C(=O)c1ccc(-c2nc(C)cs2)cc1 | 18.9
Cc1ncoc1C(=O)N1CCCC(c2ccc3c(N)nn(C)c3n2)C1 (stereo unspecified) | 5.2
CCCSc1ncc(CN(C)CCN2CCCCC2)cn1 | 32.3
CNc1cc(C2CCCN(C(=O)c3ccc(=O)[nH]n3)C2)ccn1 (stereo unspecified) | 15.5
Cc1cc(C(=O)NCc2ccccc2CN(C)Cc2ccco2)on1 | 77.2
N#Cc1csc(CNCCOc2ncccc2Cl)c1 | -23.2
Nc1cc(-c2ccc(C(=O)O)cc2O)c2cc[nH]c2n1 | 2.91
c1cnc(NCC2Cn3nnc(-c4ccsc4)c3CO2)nc1 (stereo unspecified) | 45.1
COCCN1CCC2(CCCN(c3ncc(F)cn3)C2)C1 (stereo unspecified) | 24.9
COc1ccc(-c2csc3c2c(N)nc(=O)n3CCN(C)C)cc1 | 50.8

SMILES | INHIBITION [%]
CC(C)OCCN(C)C(C)c1cccc(S(N)(=O)=O)c1 (stereo unspecified) | 26.3
Cc1[nH]c2c(F)cccc2c1CC(=O)NCCCc1csc(N)n1 | 1.24
N#Cc1cccc(CN2CCn3cc(Cn4cccn4)nc3C2)c1 | 58.8
Cc1cc(C(=O)NCC(c2ccsc2)N(C)C)no1 (stereo unspecified) | 24
CC(C)CC(=O)N1CCCCC(NC(=O)CCc2cccnc2)C1 (stereo unspecified) | 34.4
OC(CN1CCC(c2ccn[nH]2)CC1)c1ccc(F)cc1 (stereo unspecified) | -12.2
O=C(Cc1ccc(F)cc1)N1CCn2cc(Cn3cccn3)nc2C1 | 51.2
O=C(O)CCc1cc2n(n1)CCCN(C(=O)c1ccc(Cl)s1)C2 | 51.5
CCOCCNS(=O)(=O)c1cc(C)c2nc(O)cc(C)c2c1 | 16.3
COc1cc(CNC(=O)c2cc(Cl)ccc2F)ccn1 | 11.4
NC(=O)CCC1CCCN(c2ccc3ccc(F)cc3n2)C1 (stereo unspecified) | -65.4
CCNc1ccnc(CN2CCCC2C(=O)Nc2nccs2)c1 (stereo unspecified) | 85.1
Cc1nsc(N2CCN(C(=O)Nc3cccc(F)c3)CC2)n1 | 68.3
CN(Cc1ccco1)Cc1ccccc1CNC(=O)c1csnn1 | 46.4
COc1ccc(F)cc1S(=O)(=O)NCC(O)c1sccc1C (stereo unspecified) | 16.9
CN1CCCN(c2nc(C3CCCC3)nc3c2cnn3C)CC1 | 26.4
NC(=O)c1cnn2c(C3CCCN(C4CCOCC4)C3)ccnc12 (stereo unspecified) | 10.51
Cc1nc(C2CCCN(C(=O)c3cccc(S(C)(=O)=O)c3)C2)no1 (stereo unspecified) | 51.3
Cc1ccc(C(=O)N2CCCS2(=O)=O)cc1Cl | 21.1
Cc1occc1C(=O)N1CCOCC2(CCN(C3CCOCC3)C2)C1 (stereo unspecified) | 43.9
COCc1nc2cc(NCc3nc(C)cs3)ccc2o1 | -17.6
Cc1cnn(-c2cccc(N3CCN(c4cc(C)nc(C)n4)CC3)n2)c1 | 85.5

SMILES | INHIBITION [%]
Cc1nc(C2CCCN(C(=O)c3cc(C)sc3C)C2)no1 (stereo unspecified) | 81.2
O=C(c1cc2ccccc2c(=O)[nH]1)N1CCN(CCO)CC1 | 2.32
CC(=O)NCCNC(=O)c1cc(C)ccc1SC1CCCC1 | 49.9
Cc1nn(-c2ncnc3[nH]cnc23)c2c1C(C(C)C)CC(=O)N2 (stereo unspecified) | -21.2
CC(C)N1CC[C@H](c2nc3ccc(C(F)(F)F)cc3[nH]2)C1 | 30.3
Cc1c(Br)cccc1C(=O)NCC1CCCNC1 (stereo unspecified) | 42.3
CC(C)CNc1cc(-c2c[nH]nc2C2CCN(C(=O)C3CC3)C2)ccn1 (stereo unspecified) | 86
CC(C(=O)N1CCCC1)n1nc(-c2cccs2)cc(N)c1=O (stereo unspecified) | 11.8
O=c1c2ccccc2nc2n1C(CSc1cccc(C(F)(F)F)c1)CN2 (stereo unspecified) | 37.8
O=C1COC2(COCCN(Cc3cccnc3)C2)CN1c1ccoc1 (stereo unspecified) | 12.2
Cn1nnc(NCc2ccc(OCc3ccc(Cl)cc3)cc2)n1 | -47.4
Cc1cccc(Nc2nccnc2C2CCCN2CC(=O)N(C)C)n1 (stereo unspecified) | 46.1
O=C(NCCNc1ncccn1)C1CCCC1 | 26.4
CS(=O)(=O)NC1CCc2c(ccc(=O)n2CC2CC2)C1 (stereo unspecified) | 31.3
CC(CNS(N)(=O)=O)c1ccc(F)c(F)c1 (stereo unspecified) | 31.1
CC(c1ccc(F)cc1F)N1CCN(CCN2CCCC2=O)CC1 (stereo unspecified) | 63
CCN(Cc1ccc2c(c1)OCCO2)C(=O)Cn1cccnc1=O | 37.9
COc1ccc(CC(=O)NCC(O)c2sccc2C)cc1OC (stereo unspecified) | 53.8
